This is a sample that favours compounds with a hit; in the whole collection about 3.2% have one here.
esBAF inh = Bmi1 luciferase reporter increase in mESCs, primary screen, esBAF inhibitor project, mouse ES cells, Bmi1 luciferase knock-in, single point. 24 h; 100% = twice the neutral-well signal. reporter increase, % at 12.5 µM. 350,000 compounds, 2% hits. AID 602393, 2012; in the data active = activation above about 40%; inconclusive = no clear call, values can overlap the other calls;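 note: 0% = median of the plate's neutral control wells and 100% = double that signal; a rise in the Bmi1 reporter signal indicates esBAF inhibition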
Dyrk1A ADPGlo = rat Dyrk1A kinase inhibitors, primary screen, biochemical, single point, plate reader; Dual specificity tyrosine-phosphorylation-regulated kinase 1A (Rattus norvegicus), Q63470; ADP-Glo luminescence, NFATc1 peptide; inhibition, % at 12.5 µM; 310,000 compounds, 0.43% hits; in the data active = inhibition above about 50%;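 note: plate controls were vehicle with enzyme for no effect and no enzyme for full effect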
SMARCA2 act = SMARCA2 (BRM) function activators, primary screen, cell-based, luminescence, high throughput; MG213 cells, MMTV-luciferase reporter, dexamethasone, overnight; activation, % at 9.1 µM; 370,000 compounds, 1% hits; in the data active = activation above about 7.8%;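 note: 0% = vehicle wells and 100% = reference activator wells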
Rtt109 Vps75 = inhibitors of C. albicans Rtt109/Vps75 HAT, primary screen, biochemical, ThioGlo CoA-SH fluorescence, plate reader; inhibition, % at 34.9 µM; Histone acetyltransferase RTT109 (Candida albicans (strain SC5314 / ATCC MYA-2876)), …; purified Rtt109/Vps75, 4 h; AID 540336, 2011; 330,000 compounds, 0.16% hits;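 active = inhibition of at least 50% in every replicate; inconclusive = best replicate reaches 50% inhibition but some replicates fall short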
CDK5 inh = inhibitors of human CDK5/p35 kinase, primary screen, biochemical, single concentration; inhibition, % at 10 µM; Recombinant CDK5/p35, ADP-Glo luminescence, 60 min; AID 488839, 2010; 330,000 compounds, 0.01% hits;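 active = highest replicate inhibition of at least 50% and at least 75% of replicates reaching 50%; inconclusive = only one of the two criteria met; inactive = both criteria failed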;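 note: plate controls were DMSO neutral control for no effect and GW8510 at 10 µM for full effect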
Target sequence (Q00535 whole entry, looked up): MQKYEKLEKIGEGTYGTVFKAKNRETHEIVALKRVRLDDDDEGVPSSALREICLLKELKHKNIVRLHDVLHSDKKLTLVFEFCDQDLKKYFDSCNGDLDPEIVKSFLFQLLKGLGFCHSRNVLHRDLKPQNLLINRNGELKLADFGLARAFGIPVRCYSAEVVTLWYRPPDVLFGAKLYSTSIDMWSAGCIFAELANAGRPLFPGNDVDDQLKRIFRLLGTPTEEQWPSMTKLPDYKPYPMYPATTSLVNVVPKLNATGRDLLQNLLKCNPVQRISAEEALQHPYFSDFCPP
Target sequence (Q15078 whole entry, looked up): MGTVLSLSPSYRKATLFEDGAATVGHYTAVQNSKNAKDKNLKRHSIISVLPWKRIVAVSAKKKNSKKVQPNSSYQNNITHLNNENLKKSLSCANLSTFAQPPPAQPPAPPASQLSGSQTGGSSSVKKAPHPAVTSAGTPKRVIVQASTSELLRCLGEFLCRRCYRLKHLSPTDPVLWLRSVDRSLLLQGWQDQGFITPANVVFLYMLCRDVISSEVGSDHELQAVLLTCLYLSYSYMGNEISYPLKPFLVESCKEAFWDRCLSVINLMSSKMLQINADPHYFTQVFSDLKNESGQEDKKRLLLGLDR
dFosB act = activators of delta FosB homodimer, primary screen, biochemical, fluorescence polarization, TAMRA-CDK5 oligo, single point; Protein FosB (Mus musculus), P13346; purified delta FosB; percent of positive-control signal above neutral wells; activation, % at 25 µM; 340,000 compounds, 0.99% hits;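 active = mean activation above about 17%, with every replicate also reaching it, limit read from the data, passing the limit was not always enough; inconclusive = only one of the two conditions met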
Ring1 derepress = Ring1 mRNA increase in mouse ESCs, confirmation, esBAF inhibitor project, cell-based, mouse ESC, RT-qPCR, cherry-pick; shares compounds with esBAF inh; mouse ESC E14, Ring1 mRNA RT-qPCR fold change; fold change at 33 µM; 550 tested, under 10 active; AID 743176, 2013;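 active = Ring1 gene expression raised more than 2-fold over untreated cells in both replicates at either tested dose; inconclusive = only one replicate above 2-fold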;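 note: Ring1 transcript normalised to actin housekeeping signal by TaqMan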
esBAF Fgf4 qPCR = Fgf4 mRNA decrease in mouse ESCs, confirmation, esBAF inhibitor project, cell-based, mouse ESC, RT-qPCR, cherry-pick. shares compounds with esBAF inh. Fgf4 expression fold change at 33 µM. mouse ESC E14, Fgf4 mRNA qPCR fold change; hits give low values. 550 compounds, 4% hits;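 active = Fgf4 expression under 0.8 fold of control in both repeat measurements at one or both tested doses; inconclusive = under 0.8 fold in just a single repeat measurement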;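 note: Fgf4 transcript normalised to actin in duplex TaqMan qPCR; cells exposed to compound for 24 h before lysis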
Bmi1 derepress = esBAF inhibition via Bmi1 de-repression, confirmation, cell-based, RT-qPCR, mouse ESC, single point, cherry-pick | shares compounds with esBAF inh | mouse ESE14 ES cells, Bmi1 mRNA qPCR fold; hits give high values | fold change at 33 µM | 550 tested, under 10 active | AID 743180, 2013;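 active = Bmi1 expression fold change above 6 at either tested concentration, seen in replicate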;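 note: higher fold means more Bmi1 de-repression and stronger esBAF inhibition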
A549 cytotox = A549 cell cytotoxicity, cytotoxicity control, plate reader, single point, cherry-pick; cell viability change % (negative = cytotoxic), % at 25 µM, hits read low; 550 tested, under 10 active; shares compounds with esBAF inh; AID 743188, 2013; call rule not given here
HepG2 tox SP = HepG2 cell cytotoxicity, cytotoxicity control, plate reader, single point, cherry-pick; AID 743189, 2013; 550 compounds, 4% hits; hits give low values; activity change, negative = inhibition, % at 25 µM; shares compounds with esBAF inh; in the data active = activity change below about -50%
HEK293 tox SP = HEK293 cell cytotoxicity, cytotoxicity control, plate reader, single point, cherry-pick; shares compounds with esBAF inh; activity change, negative = inhibition, % at 25 µM, hits read low; 550 compounds, 3% hits; AID 743190, 2013; in the data active = activity change below about -38%, passing the limit was not always enough
* = called active by the depositor; ? = inconclusive; . = not tested or not shown.

SMILES	esBAF inh	Dyrk1A ADPGlo	SMARCA2 act	Rtt109 Vps75	CDK5 inh	dFosB act	Ring1 derepress	esBAF Fgf4 qPCR	Bmi1 derepress	A549 cytotox	HepG2 tox SP	HEK293 tox SP
O=c1[nH]c(/C(Cl)=C/c2c(F)cccc2Cl)nc2cc(Cl)ccc12	.	8	-1	-8	0	-5	.	.	.	.	.	.
CN1C(=O)c2cc(NC(=O)c3ccc(F)c(F)c3)ccc2OC[C@H]2O[C@@H](CC(=O)Nc3ccc4c(c3)COC4)CC[C@@H]21	3	.	.	.	.	.	.	.	.	.	.	.
Cc1cc(Cl)c(O)c(-n2nc3ccccc3n2)c1	61*	8	2	-8	1	1	0.94	0.96	1.2	5	-38	4
Cc1nc2c(c(N3CCOCC3)n1)OCC(=O)N2	3	0	2	-4	-2	2	.	.	.	.	.	.
C[C@@H]1CN([C@@H](C)CO)C(=O)c2cccc(NC(=O)C3CCOCC3)c2O[C@H]1CN(C)Cc1ccncc1	-1	.	.	.	.	.	.	.	.	.	.	.
Cc1ccc(NC(=O)c2ccc3c(=O)n4c(nc3c2)CCC4)cc1F	67*	7	4	7	0	-8	1	?	1.1	-6	10	-5
CN1/C(=C\C(=O)COC(=O)CNC(=O)c2ccccc2F)C(C)(C)c2ccccc21	.	-1	1	-4	-1	9	.	.	.	.	.	.
CCn1cnc2cc(NCc3ccccc3Cl)ccc21	77*	0	4	-5	0	2	1	1	1.3	2	2	11
CN(C)c1ccc(-c2csc(C(O)c3ccccc3)n2)cc1 (configuration not stated)	61*	.	6	.	.	.	1.1	?	1.7	-2	3	-1
COC(=O)c1ccc2[nH]c(C3(O)CCCCC3)c(C)c2c1	72*	-1	3	-2	1	0	1.1	1.1	0.97	1	-56*	6
COc1ccc(CN(C)C[C@@H]2Oc3c(NC(=O)Nc4c(C)noc4C)cccc3C(=O)N([C@H](C)CO)C[C@@H]2C)cc1	-2	.	.	.	.	.	.	.	.	.	.	.
COc1cc(Cl)c(C)cc1NC(=O)c1cccc(OC)c1OC	57*	1	6	2	2	-1	1.3	0.86	1.6	3	12	-12
O=C(C[C@@H]1C[C@H]2c3cc(NC(=O)C4CCC4)ccc3O[C@H]2[C@@H](CO)O1)NCc1ccc(Cl)cc1	1	.	.	.	.	.	.	.	.	.	.	.
Cc1nc2ccc(NC(=O)c3ccc4ccccc4n3)cc2s1	.	.	1	0	-2	-6	.	.	.	.	.	.
Nc1c(S(=O)(=O)c2cccs2)c2nc3ccccc3nc2n1CCc1ccccc1	.	.	-2	.	.	.	.	.	.	.	.	.
O=C(Nc1nnc(Cc2ccc([N+](=O)[O-])cc2)s1)c1ccc2c(c1)OCO2	.	-7	-1	9	-1	-9	.	.	.	.	.	.
Clc1ccc(-c2cnnc(-c3ccccn3)n2)cc1	83*	31	5	1	-2	-4	1.2	1.3	2	-23	-31	-21
Cc1noc(C)c1NC(=O)N(C)C[C@H]1OCCCC[C@H](C)Oc2ccc(NS(=O)(=O)c3c(C)noc3C)cc2C(=O)N([C@H](C)CO)C[C@@H]1C	0	.	.	.	.	.	.	.	.	.	.	.
CN(C)c1ccc(-c2csc(C(O)c3ccc(F)cc3)n2)cc1 (configuration not stated)	82*	.	4	.	.	.	1.3	0.9	1.6	-10	-47	-16
Oc1ccc(Cl)cc1C=NN1CCCCCC1	66*	-2	-2	10	-1	-3	1.1	1	1.8	-4	16	-29
COc1ccc(-c2nc3ccccc3nc2-c2ccccc2)cc1	-1	-1	0	19	-4	-4	.	.	.	.	.	.
Cc1cc(N2CCOCC2)nc2ccc(NC(=O)CCC(=O)N3CCN(c4ccccc4F)CC3)cc12	74*	1	1	6	-1	2	0.86	1.1	1	7	7	5
C[C@H](CO)N1C[C@H](C)[C@@H](CN(C)CC2CCCCC2)Oc2ccc(NS(=O)(=O)c3ccccc3)cc2C1=O	-4	.	.	.	.	.	.	.	.	.	.	.
C(=N\N1CCN(c2ccccc2)CC1)/c1ccccc1	63*	-6	3	6	0	-9	0.99	1	1.5	-1	10	0
Cn1c(=O)c(/C=C/c2ccccc2)nc2ccccc21	.	-5	5	-10	1	-20	.	.	.	.	.	.
SMILES	esBAF inh	Dyrk1A ADPGlo	SMARCA2 act	Rtt109 Vps75	CDK5 inh	dFosB act	Ring1 derepress	esBAF Fgf4 qPCR	Bmi1 derepress	A549 cytotox	HepG2 tox SP	HEK293 tox SP
CCN(C(=O)c1cccs1)c1nnc(-c2ccncc2)s1	58*	0	-2	2	0	-22	1.2	0.97	0.9	-4	-24	-9
O=C(Nc1ccc(F)c(Cl)c1)c1cc(C2CCCN(C(=O)C3CC3)C2)on1 (configuration not stated)	77*	.	0	.	.	.	1.4	0.98	2	-7	-5	-7
Cc1ccc2nc(SCC(=O)NCC3CCCO3)c(C#N)cc2c1 (configuration not stated)	8	7	1	5	-1	-14	.	.	.	.	.	.
C[C@H](CO)N1C[C@H](C)[C@H](CN(C)S(=O)(=O)c2cccs2)Oc2c(NS(=O)(=O)c3ccc(F)cc3)cccc2C1=O	-2	.	.	.	.	.	.	.	.	.	.	.
O=C(NCc1ccccn1)Nc1ccc(Br)cc1Cl	56*	-1	6	3	-2	7	1.1	0.92	0.98	5	44	7
Cc1noc(C)c1S(=O)(=O)N(C)C[C@@H]1OCCCC[C@@H](C)Oc2ccc(NC(=O)Nc3ccccc3)cc2C(=O)N([C@@H](C)CO)C[C@H]1C	0	.	.	.	.	.	.	.	.	.	.	.
Cc1ccc(C(=O)CN2C(=O)NC3(CCCCCC3)C2=O)c(C)c1	80*	6	4	-9	5	-7	1.1	0.9	1.4	-7	12	-17

Screens deposited in PubChem BioAssay by several laboratories.
